Six1-Eya2 blk: Six1/Eya2 interaction inhibition; Q15475+O00167; AlphaScreen GST-Six1/His-Eya2 binding, biochemical; hits give low values; activity change, % (no concentration beside the values); 0.56% of 360,000 active; AID 651725; in the data active means activity change below about -65%; inconclusive means mostly about -30% to -63%
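Homogeneous AlphaScreen proximity assay pairing GST-Six1 with His-tagged Eya2 (added as 5X mix: 250 nM and 500 nM) in 50 mM Tris pH 8.0, 300 mM NaCl, 1 mM TCEP. Glutathione donor and nickel acceptor beads; 1 h, 37 °C, dark.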
CtBP-E1A blk: inhibitors of CtBP/E1A interaction | AlphaScreen GST-E1A/His-CtBP binding, 1536-well; hits give low values | activity change, % (no concentration beside the values) | 0.49% of 340,000 active; in the data active means activity change below about -65%; inconclusive means mostly about -30% to -63%
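GST-E1A and His-tagged CtBP (125 nM each as 5X stock) were preincubated with pin-transferred compound for 2 h at 37 °C in the dark, then glutathione donor and nickel acceptor beads were added for 1 h before AlphaScreen reading.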
HP1b binding inh: inhibitors of HP1-beta chromodomain binding to methylated histone tails; AlphaScreen HP1-beta / biotin-H3K9me3 peptide binding; Potency, µM (series often up to 114 µM), hits mostly inhibitors; P83916; 0.56% of 390,000 active; further: nearly all actives have a fitted effect of over 70% in size
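HP1-beta protein (50 nM final) preincubated 30 min at room temperature with biotinylated H3(1-18)K9me3 peptide (50 nM) in PBS pH 7.4, 0.01% Tween-20, then compound added for 30 min. AlphaScreen streptavidin donor/nickel chelate acceptor beads (10 ug/mL final), 30 min dark, luminescence read.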
BAZ2B block: blocks human BAZ2B; 4.4% of 360,000 active; Q9UIF8; AID 504333; AlphaScreen BAZ2B-H3K14Ac peptide displacement; Potency, µM (top dose mostly 114 µM), usual class: inhibitors; further: nearly all actives have a fitted effect of over 60% in size
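AlphaScreen displacement of biotin-H3(5-23)K14Ac peptide (50 nM final) from BAZ2B (50 nM final) in PBS pH 7.4, 0.01% Tween-20; complex preformed 30 min RT, then compounds (top 110 uM) 30 min RT, beads 20 min dark.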
G9a inh: blocks human histone lysine methyltransferase G9a | G9a H3K9 monomethylation, AlphaScreen, 2 h | 8.8% of 350,000 active | Potency, µM (series often up to 102 µM), usual class: inhibitors | Q96KQ7 | AID 504332; further: nearly all actives have a fitted effect of over 75% in size
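Chemiluminescent proximity detection of H3K9 monomethylation, read after 10 min bead incubation in the dark. Reaction: 20 nM G9a, 500 nM biotin-H3K9 peptide, 20 uM SAM cofactor, 2 h, room temperature, following 15 min enzyme-compound preincubation.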
JMJD2A Tudor: blocks the human JMJD2A Tudor domain; Potency, µM (doses to about 114 µM), usual class: inhibitors; AID 504339; 4.4% of 390,000 active; O75164; AlphaScreen JMJD2A-Tudor / H3K4me3 peptide binding; further: nearly all actives have a fitted effect of over 50% in size
Hits are given with their value; n = inactive; u = inconclusive; x = no result shown; [ ] = dose if it differs, or a comment. Hits are enriched below; roughly 10% of the tested compounds scored in any of these assays. Unless noted, the call rests on the fitted dose curve; in most records, active means well fitted inhibition curve with a large enough effect; inconclusive means small, poorly fitted or top-dose-only effect; inactive means no such curve, though single readings can be large or run the other way.

SMILES | Six1-Eya2 blk | CtBP-E1A blk | HP1b binding inh | BAZ2B block | G9a inh | JMJD2A Tudor
NS(=O)(=O)c1ccc(NC(=O)CSC2CCCCC2)cc1 | n | n | n | n | u | 28µM
COc1ccc(N2CCN(C(c3ccccc3)c3nnnn3Cc3ccccc3)CC2)cc1 (centres undefined) | x | x | n | x | x | u
CCOC(=O)c1cc2c(=O)n3ccccc3nc2n(Cc2ccco2)c1=NC(=O)c1cccnc1 | n | n | n | u | 56.2µM | u
COC(=O)/C=c1\sc2ncnn2c1=O | n | n | u | n | 3.2µM | 20µM
CCCCn1c(SCC(=O)N(C)C)nnc1-c1ccncc1 | n | n | n | n | x | n
CCCC(CCC)c1nc2ccncc2[nH]1 | n | n | u | u | 50µM | u
O=C/C(=C\Nc1ccc(S(=O)(=O)CCO)cc1)c1nc2cc(Cl)ccc2o1 | n | n | n | n | 50µM | n
Cc1nc2nc(SCC(=O)NCc3ccccc3Cl)nn2c(C)c1Cc1ccccc1 | x | x | n | n | n | n
CCOCCCn1c(=NC(=O)c2cccs2)c(C#N)cc2c(=O)n3cccc(C)c3nc21 | n | x | n | n | 70.8µM | n
C=CCn1c(SCC(=O)Nc2ccccc2C)nnc1-c1ccncc1 | n | n | n | n | n | n
O=C(CCS(=O)(=O)c1ccccc1)Nc1ncc([N+](=O)[O-])s1 | n | n | n | n | 45µM | n
CCS(=O)(=O)c1nc(S(=O)(=O)c2ccc(Cl)cc2)c(N2CCc3ccccc3C2)s1 | n | n | n | n | 8.91µM | n
CC(C)Cn1c(N)c(C(=O)COC(=O)c2cc3ccccc3cc2O)c(=O)n(C)c1=O | n | x | n | x | x | n
CN1CCN(CC(=O)N2c3ccc(S(=O)(=O)NCCNC(=O)OC(C)(C)C)cc3C(=O)Nc3cccnc32)CC1 | x | x | u | x | x | 14.1µM
Cc1ccc(Nc2c(-c3ccc(Br)o3)nc3ccccn23)cc1 | x | x | n | u | n | n
CC1Cc2cc(/C(O)=C3/C(=O)C(=O)N(CCN4CCOCC4)C3c3ccc(N(C)C)cc3)ccc2O1 (centres undefined) | n | x | n | n | u | n
COc1ccc(-n2c(C)n[nH]c2=O)cc1 | n | n | n | n | n | u
CC(=O)c1cccc(OC(=O)c2cc(S(=O)(=O)N3CCOCC3)ccc2N2CCCC2)c1 | n | n | n | n | n | u
CCCNC(=S)N1CCN(C)CC1 | n | n | u | 39.8µM | 10µM | 8.91µM
COc1ccc(CNC(=O)[C@H](C)NC(=O)[C@@H]2Cc3ccccc3CN2)cc1 | n | n | n | u | 70.8µM | n
O=C1OCC2=C1C(c1ccccc1)CC(=O)N2c1ccccc1 (centres undefined) | n | n | n | n | n | n
CCOC(=O)[C@@H]1[C@H]2COc3ccc(Br)cc3[C@@H]2N2C(=O)N(c3cccc(Cl)c3)C(=O)[C@@]12C | n | n | n | x | x | n
Cc1ccc(-n2c(O)c(C=NCc3ccccn3)c3ccccc3c2=O)cc1 | n | x | n | 56µM | n | n
CC(Sc1nnc(-c2cccnc2)n1N)C(=O)NCCC1=CCCCC1 (centres undefined) | n | n | n | n | 56µM | n
CCNC(=O)COC(=O)/C=C/c1cccc(F)c1 | n | n | n | n | n | n
SMILES | Six1-Eya2 blk | CtBP-E1A blk | HP1b binding inh | BAZ2B block | G9a inh | JMJD2A Tudor
CC1=C(C(=O)OC2CCCC2)C(c2cccc(Cl)c2Cl)CC(=O)N1 (centres undefined) | x | x | n | n | n | n
CCOC(=O)c1c(Nc2ccc(OC)cc2)nnc(-c2ccccc2)c1-c1ccccc1 | x | x | n | u | 7.94µM | u
Cc1cc(C)c2c(=O)cc(C(=O)Nc3ccccc3C(F)(F)F)oc2c1 | x | x | n | n | n | n
COc1ccc(C(=O)CN2CCN(S(=O)(=O)c3cccc([N+](=O)[O-])c3)CC2)cc1OC | n | n | n | n | 8.91µM | n
CCC(=O)N1CCN(c2ccc(NC(=O)c3ccc4c(c3)OCCO4)cc2)CC1 | n | n | n | n | n | n
CC(C)=CCC/C(C)=C/CNC(=O)C[C@H]1C[C@H](C(=O)N2CCCCC2)[C@@]2(C)c3[nH]c4cc(-c5ccco5)ccc4c3CCN2C1=O | n | n | n | x | x | u
O=C(/C=C/c1ccccc1)NC(=S)NNC(=O)c1cccnc1 | n | u | n | n | 22.4µM | n
C=CCS/C(N)=N\N=C\c1c(O)ccc2ccccc12 | n | n | n | n | n | n
COC(=O)c1cc(NC(=O)CCc2c(C)nc3nc(C)nn3c2C)cc(C(=O)OC)c1 | x | x | n | n | n | n
CCN(CC)CC(C)(C)C(=O)/C=C/c1ccc(/C=C/C(=O)C(C)(C)CN(CC)CC)cc1 | n | n | n | x | x | n
O=C(NCC(=O)N1CCCC1)NN=Cc1ccccc1O | u | -77 | x | x | x | x
Cc1cc(C)c(C(=O)COc2cccnc2[N+](=O)[O-])cc1C | n | n | n | 50µM | 7.1µM | 56µM
CCc1c(-c2ccccc2)nc2sc3c(c2c1N)CCCC3 | n | n | n | n | n | n
C=CCc1ccccc1OCCSc1nc2ccc([N+](=O)[O-])cc2s1 | n | n | n | n | 20µM | n
CCOCCCNC(=S)N1CCN(CC)CC1 | n | n | u | 50.1µM | 22.4µM | 25.1µM
COCCNC(=O)CSc1nnc2[nH]c(=O)cc(C)n12 | x | x | n | n | n | n
O=[N+]([O-])c1cccc(/C=N\N2CCN(Cc3ccccc3Cl)CC2)c1 | u | n | u | 35µM | 10µM | 45µM
O=C1CCC(=O)N1CO | x | x | x | x | n[12.7 µM] | x
CCOc1ccc(C(=O)N/N=C/c2cccc3cccnc23)cc1 | -92 | -98 | n | 20µM | n | 79µM
O=C(c1ccccc1)N1c2nc(-c3ccco3)nn2C2(CCCCC2)[C@@H]2CCCC[C@@H]21 | x | x | n | n | n | n
CC(C)c1ccccc1-n1c(SCc2cc(=O)oc3ccc4ccccc4c23)nnc1-c1cccnc1 | n | n | n | u | u | u
O=C(CN1C(=O)NC2(CCCC2)C1=O)c1ccc(Cl)s1 | n | n | n | n | 79µM | n
CCc1ccc(C2C(C#N)=C(N)OC3=C2C(=O)CCC3)s1 (centres undefined) | n | n | n | n | n | n
CCn1c(SC(C)C(=O)O)nc2sc3c(c2c1=O)CCC3 (centres undefined) | n | n | n | 50µM | u | 89µM
Cc1nn(Cc2ccccc2Cl)c(C)c1N | n | n | n | n | n | n
CCOC(=O)CN1C(=O)N[C@H](c2ccc(Br)cc2)C(C(C)=O)=C1C | n | n | n | n | 45µM | n
